Hits are enriched below; roughly 21% of the tested compounds scored in any of these assays.
Pf growth 48h = inhibits P. falciparum growth in the first generation, 48 h. P. falciparum luciferase growth in erythrocytes, 48 h. Potency, µM (series often up to 28.7 µM), for the others: top-dose activity change, negative = inhibition, usual class: inhibitors. actives 5.9% (n = 310,000). AID 504832; active means well fitted inhibition curve with a large enough effect; inconclusive means small, poorly fitted or top-dose-only effect, or another doubt; inactive means no such curve, though single readings can be large or run the other way; further: potency means the concentration at half of the fitted maximal effect; on the % scale 0 is the no-effect control and ±100 the full control effect
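Luminescence readout; reporter = integrated firefly luciferase in P. falciparum. RBC culture at 2% hematocrit, 0.1% parasitemia final, 37 C/5% CO2; decreased signal taken as growth inhibition.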
SARS PLpro yeast = SARS-CoV PLP inhibition in yeast | S. cerevisiae expressing SARS-CoV PLpro, growth rescue | Potency, µM (highest dose often 32.9 µM), inactives show at the top dose activity, positive = growth rescue, hits mostly activators | actives 0.19% (n = 330,000) | AID 485353; further: potency means the concentration at half of the fitted maximal effect; 0% is about no effect; nearly all actives have a fitted effect of over 55% in size
Shiga inhibitor = Shiga toxin inhibition; inhibition, % at 38.7 µM; AID 2315; actives 9.2% (n = 290,000); Vero cells, Shiga toxin protein synthesis inhibition reporter; in the data active means inhibition mostly above about 28%, no sharp cut-off; inactive means mostly below about 43%; further: 0% is about no effect
CHX counter = counter-screen hit for Shiga toxin inhibitors, cycloheximide. actives 12% (n = 300,000). AID 2314. max response, %. cell reporter, cycloheximide protein synthesis inhibition counterscreen; in the data active means max response mostly above about 13%, no sharp cut-off; inactive means mostly below about 14%; further: read at 38.3 µM for the half of the compounds with a filed dose; 0% is about no effect
Pf growth 96h = inhibits malaria parasite growth, 96 h | AID 504834 | actives 6.9% (n = 320,000) | Potency, µM (doses to about 28.7 µM), for inactives: at the highest dose activity change, negative = inhibition, actives largely listed as inhibitors | P. falciparum luciferase reporter growth, 96 h; active means well fitted inhibition curve with a large enough effect; inconclusive means small, poorly fitted or top-dose-only effect, or another doubt; inactive means no such curve, though single readings can be large or run the other way; further: potency means the concentration at half of the fitted maximal effect; on the % scale 0 is the no-effect control and ±100 the full control effect
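Luminescence readout: decreased luciferase signal marks inhibited growth of reporter-expressing P. falciparum in infected red cells (2% hematocrit, 0.05% parasitemia final), exposed to compound two generations (96 h, 37 C, 5% CO2).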
NS1 inh = inhibitors of influenza NS1 protein function; Potency, µM (top dose mostly 46.1 µM), for inactives: top-dose activity, positive = more growth; actives 0.4% (n = 270,000); further: potency means the concentration at half of the fitted maximal effect; actives are rising curves; nearly all actives have a fitted effect of over 50% in size
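Read-out: OD600 growth recovery of NS1-expressing budding yeast. Cells grown overnight at 30C in -URA glucose medium, washed, resuspended and diluted 1:100 in 2% galactose assay medium, pH 6.0. Same strain lacking NS1 served as positive control.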
Numbers without * were called inactive; [ ] = another dose, or the depositor's remark. Unless noted, the call rests on the fitted dose curve.

How did Cc1cc(=O)oc(C)c1C(=O)OCC(=O)c1ccc(Br)cc1 do in these assays?
Pf growth 48h: -20.0%; SARS PLpro yeast: -26.3%; Shiga inhibitor: 70.2*; CHX counter: 24.2*; Pf growth 96h: inconclusive; NS1 inh: 1.0%

Results for COc1ccc(F)c(CN(C)CC2CCCN(CCc3ccc(F)cc3)C2)c1 (configuration not stated) ?
Pf growth 48h: inconclusive; SARS PLpro yeast: 1.3%; Shiga inhibitor: -7.1; CHX counter: -1.9; Pf growth 96h: inconclusive; NS1 inh: 9.2%

What do the screens show for `CCOc1ccc(NC(=NCc2ccc3c(c2)OCO3)SC2CC(=O)N(c3ccccc3)C2=O)cc1` (configuration not stated)?
Pf growth 48h: inconclusive; SARS PLpro yeast: -3.3%; Shiga inhibitor: 14.1; CHX counter: -1.1; Pf growth 96h: inconclusive; NS1 inh: 5.6%

Results for COC(=O)c1sc(NC(=S)NC(=O)c2ccc(F)cc2)nc1C ?
Pf growth 48h: 37.6%; SARS PLpro yeast: 0.0%; Shiga inhibitor: 48.2; CHX counter: 17.9; Pf growth 96h: inconclusive

How did COc1ccc(C(c2c(NC(C)=O)sc3c2CCCC3)N2CCN(CCO)CC2)cc1OC (configuration not stated) do in these assays?
Pf growth 48h: 4.65µM*; SARS PLpro yeast: 0.1%; Shiga inhibitor: 2.8; CHX counter: 0.4; Pf growth 96h: inconclusive

How did COCCN1CN=C(Nc2nc3ccccc3o2)NC1 do in these assays?
Pf growth 48h: 21.1%; SARS PLpro yeast: 4.5%; Shiga inhibitor: 34.8; CHX counter: 27.5*; Pf growth 96h: 3.4%; NS1 inh: 8.5%

What do the screens show for `COC(=O)c1ccc(Nc2nc3ccc(C)cc3n3cnnc23)cc1`?
Pf growth 48h: 99.9%; SARS PLpro yeast: -0.1%; Shiga inhibitor: 50.9; CHX counter: 17.0; Pf growth 96h: -11.3%; NS1 inh: -1.0%

Results for CN(CC(=O)Nc1cccc(F)c1)C(=O)c1cc(S(=O)(=O)N2CCN(c3ccccc3)CC2)ccc1Cl ?
Pf growth 48h: inconclusive; SARS PLpro yeast: -9.3%; Pf growth 96h: inconclusive

Results for CCOC(=O)c1[nH]c2ccccc2c1NC(=O)c1ccc(S(=O)(=O)N2CCCCC2)cc1 ?
Pf growth 48h: inconclusive; SARS PLpro yeast: 24.2%; Shiga inhibitor: -11.4; CHX counter: -5.0; Pf growth 96h: 9.28µM*; NS1 inh: -25.2%

Results for CC(=O)Cc1cc(O)c2ccccc2c1OC(=O)c1ccccc1 ?
Pf growth 48h: 13.1µM*; SARS PLpro yeast: -0.9%; Shiga inhibitor: 19.8; CHX counter: -1.6; Pf growth 96h: 9.8%; NS1 inh: -4.7%

What do the screens show for `Nc1nnc(SCc2ccc(F)cc2Cl)s1`?
Pf growth 48h: 26.1%; SARS PLpro yeast: -14.4%; Shiga inhibitor: 46.7*; CHX counter: 30.7*; NS1 inh: -71.6%

What do the screens show for `CN(CCc1ccccn1)C(=O)CCC1CCCN(C(=O)c2c3c(nn2C)CCCC3)C1` (configuration not stated)?
Pf growth 48h: -10.7%; SARS PLpro yeast: -1.4%; Shiga inhibitor: 1.7; CHX counter: -3.5; Pf growth 96h: 8.28µM*; NS1 inh: 1.7%

Results for O=C(NCc1ccccc1)c1c[nH]c2cc3c(cc2c1=O)OCCO3 ?
Pf growth 48h: 10.7%; SARS PLpro yeast: -15.8%; Shiga inhibitor: 30.2*; CHX counter: 36.8*; Pf growth 96h: -26.3%; NS1 inh: 10.6%

Results for CC1=C(C(=O)Nc2ccccn2)C(c2ccc(N(C)C)cc2)n2ncnc2N1 (configuration not stated) ?
Pf growth 48h: 40.0%; SARS PLpro yeast: -0.3%; Shiga inhibitor: 97.8; CHX counter: 12.0; Pf growth 96h: 1.9%; NS1 inh: -3.1%

How did O=Cc1cccn1-c1cccc([N+](=O)[O-])c1 do in these assays?
Pf growth 48h: 77.9%; SARS PLpro yeast: -0.1%; Shiga inhibitor: -2.5; CHX counter: 0.7; Pf growth 96h: 2.62µM*; NS1 inh: 4.6%

What do the screens show for `O=C(CSc1nc(-c2ccccc2)c(-c2ccccc2)o1)NCCCO`?
Pf growth 48h: inconclusive; SARS PLpro yeast: 4.6%; Shiga inhibitor: -18.6; CHX counter: 0.9; Pf growth 96h: -5.7%; NS1 inh: -5.3%

How did COc1ccccc1N(CN1C(=O)c2ccccc2C1=O)C(=O)c1cccc(C)c1 do in these assays?
Pf growth 48h: 1.9%; SARS PLpro yeast: -13.4%; Shiga inhibitor: -8.2; CHX counter: -8.5; Pf growth 96h: -29.8%; NS1 inh: 4.5%

How did CN(C)C1(CNC(=O)C2CCN(S(=O)(=O)c3ccccc3C(F)(F)F)CC2)CCCCC1 do in these assays?
Pf growth 48h: inconclusive; SARS PLpro yeast: -0.2%; Shiga inhibitor: -13.1; CHX counter: -4.0; Pf growth 96h: inconclusive; NS1 inh: 3.4%

From PubChem
